Measurements reported in the supplement of paper PMC11732987, “Enantioselective OTUD7B fragment discovery through chemoproteomics screening and high-throughput optimisation” (Communications Chemistry, 2025).

Key:
Assay in all cases: log2 ratio of Biotin-Ahx-Ub-VS probe labelling (fragment/DMSO); higher = less target engagement (more negative = stronger competition), active = hit call of the paper (q ≤ 0.05, log2 ratio ≤ -1)
Conditions in all cases: compound concentration: 200 uM; treatment time: 3 h
[1] = biological target: T1, USP19 (UniProt O94966)
T1 sequence (whole entry): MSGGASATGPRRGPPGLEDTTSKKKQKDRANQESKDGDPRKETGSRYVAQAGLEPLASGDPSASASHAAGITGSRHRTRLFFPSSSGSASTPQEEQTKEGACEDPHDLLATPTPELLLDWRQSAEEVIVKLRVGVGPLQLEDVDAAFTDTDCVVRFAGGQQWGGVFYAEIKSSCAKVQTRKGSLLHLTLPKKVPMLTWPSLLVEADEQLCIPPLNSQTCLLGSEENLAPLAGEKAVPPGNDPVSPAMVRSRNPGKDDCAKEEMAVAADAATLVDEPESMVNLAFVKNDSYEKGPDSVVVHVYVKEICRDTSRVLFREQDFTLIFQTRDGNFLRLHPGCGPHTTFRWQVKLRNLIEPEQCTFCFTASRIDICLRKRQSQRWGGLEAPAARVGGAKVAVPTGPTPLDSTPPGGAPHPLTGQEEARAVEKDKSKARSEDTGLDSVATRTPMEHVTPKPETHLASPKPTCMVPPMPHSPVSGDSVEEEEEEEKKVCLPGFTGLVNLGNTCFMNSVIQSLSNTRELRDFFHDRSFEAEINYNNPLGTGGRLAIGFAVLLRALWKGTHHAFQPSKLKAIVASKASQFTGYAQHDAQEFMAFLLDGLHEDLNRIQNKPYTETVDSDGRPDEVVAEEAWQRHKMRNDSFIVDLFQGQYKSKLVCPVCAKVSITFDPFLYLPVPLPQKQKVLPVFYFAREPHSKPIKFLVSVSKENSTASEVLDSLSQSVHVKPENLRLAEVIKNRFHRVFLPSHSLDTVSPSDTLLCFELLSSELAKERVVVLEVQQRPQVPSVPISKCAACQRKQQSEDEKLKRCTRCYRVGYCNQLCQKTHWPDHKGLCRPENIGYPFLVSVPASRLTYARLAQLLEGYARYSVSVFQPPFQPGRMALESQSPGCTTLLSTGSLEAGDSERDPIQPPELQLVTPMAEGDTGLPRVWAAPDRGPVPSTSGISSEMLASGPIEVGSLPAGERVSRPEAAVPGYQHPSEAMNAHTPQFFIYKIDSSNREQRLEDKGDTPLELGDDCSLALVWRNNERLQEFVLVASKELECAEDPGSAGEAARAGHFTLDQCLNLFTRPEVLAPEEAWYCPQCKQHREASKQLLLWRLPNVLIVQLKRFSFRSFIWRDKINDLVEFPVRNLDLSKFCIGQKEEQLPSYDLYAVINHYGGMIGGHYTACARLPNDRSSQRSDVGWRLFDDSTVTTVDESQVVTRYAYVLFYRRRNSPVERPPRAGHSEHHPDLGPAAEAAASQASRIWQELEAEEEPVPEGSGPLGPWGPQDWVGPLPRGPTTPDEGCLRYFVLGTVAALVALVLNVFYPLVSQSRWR
Summary of the method: (§1)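 Fragment (200 µM) or vehicle was incubated for 3 h with triplicate HEK293T lysate samples of 495 µg, which were then treated with Biotin-Ahx-Ub-VS at 0.5 µM final for 1 h. Labelled DUBs were enriched on NeutrAvidin, digested with LysC and trypsin, and analysed by diaPASEF LC-MS/MS. Values are average log2 fragment/vehicle ratios from an unpaired t-test on global-median-normalised Spectronaut label-free quantities, using proteins with ≥2 unique peptides.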

[2] = biological target: USP24 (UniProt Q9UPU5)
Summary of the method: as §1

[3] = biological target: T2, USP25 (UniProt Q9UHP3)
T2 sequence (whole entry): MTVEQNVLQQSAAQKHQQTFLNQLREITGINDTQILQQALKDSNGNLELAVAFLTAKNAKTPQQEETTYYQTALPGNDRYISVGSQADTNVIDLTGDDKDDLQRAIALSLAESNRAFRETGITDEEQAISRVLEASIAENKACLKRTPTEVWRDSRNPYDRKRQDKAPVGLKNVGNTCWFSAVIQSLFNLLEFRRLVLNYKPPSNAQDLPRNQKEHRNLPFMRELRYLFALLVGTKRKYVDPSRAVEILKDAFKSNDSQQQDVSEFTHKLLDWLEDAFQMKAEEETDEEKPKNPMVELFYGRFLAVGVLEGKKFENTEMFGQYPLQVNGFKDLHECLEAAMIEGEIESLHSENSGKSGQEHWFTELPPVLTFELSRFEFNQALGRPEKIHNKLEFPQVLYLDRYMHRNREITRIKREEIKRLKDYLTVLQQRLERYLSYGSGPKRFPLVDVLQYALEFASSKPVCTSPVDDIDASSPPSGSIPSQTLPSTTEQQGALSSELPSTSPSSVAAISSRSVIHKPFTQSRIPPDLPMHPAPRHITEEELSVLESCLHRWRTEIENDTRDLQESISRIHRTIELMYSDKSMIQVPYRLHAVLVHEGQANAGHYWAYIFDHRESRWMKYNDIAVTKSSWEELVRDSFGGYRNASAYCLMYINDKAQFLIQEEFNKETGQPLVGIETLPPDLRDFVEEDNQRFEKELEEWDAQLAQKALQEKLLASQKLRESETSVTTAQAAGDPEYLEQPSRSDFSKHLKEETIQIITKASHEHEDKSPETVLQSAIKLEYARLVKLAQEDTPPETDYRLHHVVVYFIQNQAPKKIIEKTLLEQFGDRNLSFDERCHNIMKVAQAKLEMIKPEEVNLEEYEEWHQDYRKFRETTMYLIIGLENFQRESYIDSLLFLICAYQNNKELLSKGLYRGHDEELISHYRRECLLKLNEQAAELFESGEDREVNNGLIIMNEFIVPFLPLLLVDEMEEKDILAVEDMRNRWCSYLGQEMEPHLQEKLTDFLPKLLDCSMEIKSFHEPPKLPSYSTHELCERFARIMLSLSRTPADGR
Summary of the method: as §1

[4] = biological target: T3, USP28 (UniProt Q96RU2)
T3 sequence (whole entry): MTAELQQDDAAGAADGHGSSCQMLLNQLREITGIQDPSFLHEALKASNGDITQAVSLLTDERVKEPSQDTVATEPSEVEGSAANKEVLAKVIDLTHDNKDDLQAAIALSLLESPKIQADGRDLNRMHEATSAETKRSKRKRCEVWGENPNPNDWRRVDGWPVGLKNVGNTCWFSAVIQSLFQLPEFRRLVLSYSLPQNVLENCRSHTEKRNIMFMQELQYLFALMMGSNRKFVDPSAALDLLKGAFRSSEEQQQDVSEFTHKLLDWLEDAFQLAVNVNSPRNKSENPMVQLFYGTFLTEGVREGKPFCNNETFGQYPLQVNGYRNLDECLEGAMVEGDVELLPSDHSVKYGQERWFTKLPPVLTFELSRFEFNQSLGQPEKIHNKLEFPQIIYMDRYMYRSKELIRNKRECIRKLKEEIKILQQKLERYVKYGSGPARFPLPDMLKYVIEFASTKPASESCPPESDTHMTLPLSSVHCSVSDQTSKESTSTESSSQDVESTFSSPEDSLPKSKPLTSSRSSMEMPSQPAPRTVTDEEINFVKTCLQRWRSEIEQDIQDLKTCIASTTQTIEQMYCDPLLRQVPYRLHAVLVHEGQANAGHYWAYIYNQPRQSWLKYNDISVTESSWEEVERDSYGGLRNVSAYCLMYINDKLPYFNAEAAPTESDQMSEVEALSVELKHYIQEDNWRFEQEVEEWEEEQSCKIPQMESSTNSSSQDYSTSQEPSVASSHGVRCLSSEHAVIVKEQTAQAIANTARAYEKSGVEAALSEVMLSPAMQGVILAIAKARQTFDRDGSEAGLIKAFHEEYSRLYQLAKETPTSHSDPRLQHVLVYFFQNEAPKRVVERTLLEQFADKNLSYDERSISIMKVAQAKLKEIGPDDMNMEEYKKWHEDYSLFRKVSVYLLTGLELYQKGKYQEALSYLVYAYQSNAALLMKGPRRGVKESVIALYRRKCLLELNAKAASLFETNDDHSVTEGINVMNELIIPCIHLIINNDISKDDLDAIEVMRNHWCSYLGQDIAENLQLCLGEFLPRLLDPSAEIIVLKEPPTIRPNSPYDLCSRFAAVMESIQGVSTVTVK
Summary of the method: as §1

Measured: log2 ratio of Biotin-Ahx-Ub-VS probe labelling

USP24, sequence (Q9UPU5 whole entry): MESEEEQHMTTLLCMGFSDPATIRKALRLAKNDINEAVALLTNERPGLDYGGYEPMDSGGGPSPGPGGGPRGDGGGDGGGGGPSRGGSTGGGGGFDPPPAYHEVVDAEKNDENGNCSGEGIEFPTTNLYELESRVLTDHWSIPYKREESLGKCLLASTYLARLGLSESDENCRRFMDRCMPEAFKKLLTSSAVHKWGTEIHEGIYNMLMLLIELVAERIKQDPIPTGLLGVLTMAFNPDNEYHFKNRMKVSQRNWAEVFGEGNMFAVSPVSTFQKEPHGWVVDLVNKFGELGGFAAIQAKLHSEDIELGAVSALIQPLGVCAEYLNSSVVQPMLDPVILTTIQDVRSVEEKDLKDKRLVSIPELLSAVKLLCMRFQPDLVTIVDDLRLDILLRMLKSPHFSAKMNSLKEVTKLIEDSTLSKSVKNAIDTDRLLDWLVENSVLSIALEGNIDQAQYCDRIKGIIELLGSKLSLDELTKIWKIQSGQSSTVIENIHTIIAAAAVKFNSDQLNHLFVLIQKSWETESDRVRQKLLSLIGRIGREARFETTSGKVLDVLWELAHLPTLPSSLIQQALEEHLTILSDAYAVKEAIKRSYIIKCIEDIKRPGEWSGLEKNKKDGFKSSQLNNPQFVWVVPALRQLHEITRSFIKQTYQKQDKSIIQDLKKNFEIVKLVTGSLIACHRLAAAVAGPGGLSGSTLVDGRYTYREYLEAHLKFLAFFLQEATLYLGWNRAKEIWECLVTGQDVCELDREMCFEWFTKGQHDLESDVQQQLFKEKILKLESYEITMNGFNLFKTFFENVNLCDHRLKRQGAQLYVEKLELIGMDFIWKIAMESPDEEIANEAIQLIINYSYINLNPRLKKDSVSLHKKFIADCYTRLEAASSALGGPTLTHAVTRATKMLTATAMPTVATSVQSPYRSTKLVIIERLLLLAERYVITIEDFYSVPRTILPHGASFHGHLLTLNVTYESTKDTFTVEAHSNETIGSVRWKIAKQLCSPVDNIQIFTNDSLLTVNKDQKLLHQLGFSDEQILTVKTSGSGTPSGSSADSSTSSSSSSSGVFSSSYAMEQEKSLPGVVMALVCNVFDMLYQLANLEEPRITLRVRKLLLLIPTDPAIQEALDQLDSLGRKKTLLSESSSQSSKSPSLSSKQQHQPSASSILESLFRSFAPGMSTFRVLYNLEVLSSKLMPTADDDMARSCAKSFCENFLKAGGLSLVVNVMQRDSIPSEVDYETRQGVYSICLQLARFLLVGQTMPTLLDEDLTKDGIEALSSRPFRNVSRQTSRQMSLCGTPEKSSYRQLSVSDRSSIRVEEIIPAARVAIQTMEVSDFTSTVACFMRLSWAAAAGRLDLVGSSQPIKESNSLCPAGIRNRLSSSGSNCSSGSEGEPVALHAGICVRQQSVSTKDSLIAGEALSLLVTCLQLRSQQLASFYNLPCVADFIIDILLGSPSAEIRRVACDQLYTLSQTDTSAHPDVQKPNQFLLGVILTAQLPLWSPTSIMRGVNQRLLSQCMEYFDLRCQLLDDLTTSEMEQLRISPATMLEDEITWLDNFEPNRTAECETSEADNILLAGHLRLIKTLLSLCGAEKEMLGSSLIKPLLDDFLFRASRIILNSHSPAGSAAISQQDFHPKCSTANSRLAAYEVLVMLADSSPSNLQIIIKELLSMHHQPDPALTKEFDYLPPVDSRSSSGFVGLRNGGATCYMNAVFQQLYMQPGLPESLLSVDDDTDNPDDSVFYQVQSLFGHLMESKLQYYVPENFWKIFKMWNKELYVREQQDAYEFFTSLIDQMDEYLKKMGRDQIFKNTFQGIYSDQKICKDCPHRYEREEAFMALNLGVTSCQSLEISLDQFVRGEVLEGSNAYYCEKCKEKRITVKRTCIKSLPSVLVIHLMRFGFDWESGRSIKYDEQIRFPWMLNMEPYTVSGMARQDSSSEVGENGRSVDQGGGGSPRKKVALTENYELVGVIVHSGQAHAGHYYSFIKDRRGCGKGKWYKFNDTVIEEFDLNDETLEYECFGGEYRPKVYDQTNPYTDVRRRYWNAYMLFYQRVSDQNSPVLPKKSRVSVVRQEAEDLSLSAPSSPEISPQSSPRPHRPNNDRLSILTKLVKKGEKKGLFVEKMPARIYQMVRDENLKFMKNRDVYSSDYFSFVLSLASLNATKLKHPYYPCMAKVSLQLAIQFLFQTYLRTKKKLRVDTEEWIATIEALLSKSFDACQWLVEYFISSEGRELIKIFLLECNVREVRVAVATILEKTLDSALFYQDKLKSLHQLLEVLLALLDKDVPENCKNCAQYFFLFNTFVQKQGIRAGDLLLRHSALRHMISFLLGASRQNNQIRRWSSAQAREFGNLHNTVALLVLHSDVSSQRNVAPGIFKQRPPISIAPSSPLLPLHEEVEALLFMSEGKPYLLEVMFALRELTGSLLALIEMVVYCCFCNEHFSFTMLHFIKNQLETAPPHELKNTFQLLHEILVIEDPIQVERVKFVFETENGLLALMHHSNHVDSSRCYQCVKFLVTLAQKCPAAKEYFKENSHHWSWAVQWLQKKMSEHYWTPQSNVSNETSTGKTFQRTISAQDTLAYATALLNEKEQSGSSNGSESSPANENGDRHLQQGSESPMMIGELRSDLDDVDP

NC(=O)C1CCCN(C(=O)CCl)C1 (centres undefined)
inactive: [1] -0.249 | [2] -0.257 | [3] -0.119 | [4] -0.348
